Source: ChEMBL document CHEMBL1961873, “Compounds: GSK PKIS; Assays: Nanosyn kinase panel” (2012)

biological target: Protein kinase C gamma type (Homo sapiens) (UniProt P05129); conditions: at 0.1 µM

Compound | inhibition [%]
COc1ccc(-c2coc3ncnc(N)c23)cc1 | 0.83
Cc1cc(O)cc(C)c1/C=C/c1cncc(-c2nn[nH]n2)c1 | -3.08
NCc1ccc(-c2nc(-c3ccc(Cl)c(O)c3)c(-c3ccncc3)[nH]2)cc1 | 0.36
Cc1ccc(C(=O)NC2CCCCC2)cc1-c1ccc(C(=O)NCC2CC2)cc1 | 3.68
COc1cccc(-n2ncc3c(N/N=C/c4cccc(F)c4)ncnc32)c1 | 2.4
[O-][S+]1CCN(Cc2ccc(-c3ccc4ncnc(Nc5ccc(OCc6ccccc6)c(F)c5)c4c3)o2)CC1 | -0.39
COc1cc2c(cc1Nc1nc(N3CCc4ccccc43)c3cc[nH]c3n1)N(C(=O)CN(C)C)CC2 | 1.53
COc1cc2ncn(-c3cc(OCc4ccccc4Cl)c(C(N)=O)s3)c2cc1OC | -0.07
COc1ccccc1Nc1ncc(-c2ccccc2)o1 | -0.19
c1cnn2ncc(-c3ccnc(Nc4ccc5c(c4)OCCO5)n3)c2c1 | 1.93
CS(=O)(=O)CCN(CC#N)Cc1ccc(-c2ccc3ncnc(Nc4ccc(OCc5cccc(F)c5)c(Cl)c4)c3c2)o1 | -0.22
CS(=O)(=O)CCNCc1ccc(-c2ccc3ncnc(Nc4ccc(OCc5cccc(F)c5)c(C(F)(F)F)c4)c3c2)o1 | 1.87
COc1ccc(-c2nn3ncccc3c2-c2ccnc(Nc3ccc(Cl)c(C(F)(F)F)c3)n2)cc1 | 1.74
CCn1c(-c2nonc2N)nc2ccncc21 | -2.41
Nc1ncnc2occ(-c3ccc(NC(=O)Nc4cccc(C(F)(F)F)c4)cc3)c12 | -0.58
CC(C)=Cc1cccc2c1/C(=N/Nc1ccc(S(N)(=O)=O)cc1)C(=O)N2 | 1.44
Fc1cccc(COc2ccc(Nc3ncnc4cc(-c5ccc[nH]5)sc34)cc2Cl)c1 | 3.21

Compound | inhibition [%]
CCN1CCC(CC(=O)Nc2n[nH]c3nc(-c4cccs4)c(Br)cc23)CC1 | -1.57
NC(=O)c1ccc(-c2nc(-c3ccccn3)c(-c3ccc4c(c3)OCO4)[nH]2)cc1 | -0.15
CCn1c(-c2nonc2N)nc2c(C#CC(C)(C)O)nc(OC[C@@H](N)c3ccccc3)cc21 | 8.95
CCn1c(-c2nonc2N)nc2cncc(C(=O)N3CC[C@H](N)C3)c21 | 6.77
Cc1ccc(NC(=O)c2ccnc(N3CCCC3)c2)cc1-c1ccc(C(=O)NCC2CC2)cc1 | 1.09
COc1cc(C)c(NC(=O)CN(C)C)cc1Nc1nc(Nc2cccc(F)c2C(N)=O)c2cc[nH]c2n1 | 3.92
CCn1c(-c2nonc2N)nc2cnc(Oc3cccc(NC(=O)c4ccc(OCCN5CCOCC5)cc4)c3)cc21 | 13.9
Nc1nc(-c2ccc3c(c2)C(=Cc2cc(Br)c(O)c(Br)c2)C(=O)N3)cs1 | -2.56
COc1ccc(-c2ccncc2)cc1C(N)=O | 2.34
CC1=C(C(=O)Nc2ccc3[nH]ncc3c2)C(c2ccc(Cl)c(Cl)c2)CC(=O)N1 (stereo not drawn) | 1.51
Fc1cccc(COc2ccc(Nc3ncnc4sc(-c5cccs5)cc34)cc2Cl)c1 | -0.34
CN1CCC(C(=O)Nc2n[nH]c3nnc(-c4ccccc4)cc23)CC1 | 2.25
Cc1nn(C)c2cc(N(C)c3ccnc(Nc4cccc(S(N)(=O)=O)c4)n3)ccc12 | 4.1
COC(=O)Nc1nc2cc(Oc3ccc(NC(=O)Nc4cccc(C(=O)O)c4)cc3)ccc2[nH]1 | 2.38
CS(=O)(=O)CCNCc1nc(-c2ccc3ncnc(Nc4ccc(F)c(Cl)c4)c3c2)cs1 | 2.71
CS(=O)(=O)CCNCc1ccc(-c2ccc3ncnc(Nc4ccc(OCc5ccccc5)c(Cl)c4)c3c2)o1 | 1.29
COC(=O)Nc1nc2cc(Oc3cccc(NC(=O)Nc4cc(C(F)(F)F)ccc4F)c3)ccc2[nH]1 | 1.08

biological target: Protein kinase C gamma type (Homo sapiens) (UniProt P05129); conditions: at 1 µM

Compound | inhibition [%]
COc1ccc(-c2coc3ncnc(N)c23)cc1 | 3.98
Cc1cc(O)cc(C)c1/C=C/c1cncc(-c2nn[nH]n2)c1 | 3.79
NCc1ccc(-c2nc(-c3ccc(Cl)c(O)c3)c(-c3ccncc3)[nH]2)cc1 | 0.42
Cc1ccc(C(=O)NC2CCCCC2)cc1-c1ccc(C(=O)NCC2CC2)cc1 | 3.86
COc1cccc(-n2ncc3c(N/N=C/c4cccc(F)c4)ncnc32)c1 | 1.92
[O-][S+]1CCN(Cc2ccc(-c3ccc4ncnc(Nc5ccc(OCc6ccccc6)c(F)c5)c4c3)o2)CC1 | -0.2
COc1cc2c(cc1Nc1nc(N3CCc4ccccc43)c3cc[nH]c3n1)N(C(=O)CN(C)C)CC2 | 5.19
COc1cc2ncn(-c3cc(OCc4ccccc4Cl)c(C(N)=O)s3)c2cc1OC | 2.36
COc1ccccc1Nc1ncc(-c2ccccc2)o1 | 3.53
c1cnn2ncc(-c3ccnc(Nc4ccc5c(c4)OCCO5)n3)c2c1 | 9.81
CS(=O)(=O)CCN(CC#N)Cc1ccc(-c2ccc3ncnc(Nc4ccc(OCc5cccc(F)c5)c(Cl)c4)c3c2)o1 | -0.45
CS(=O)(=O)CCNCc1ccc(-c2ccc3ncnc(Nc4ccc(OCc5cccc(F)c5)c(C(F)(F)F)c4)c3c2)o1 | 4.01
COc1ccc(-c2nn3ncccc3c2-c2ccnc(Nc3ccc(Cl)c(C(F)(F)F)c3)n2)cc1 | -0.57
CCn1c(-c2nonc2N)nc2ccncc21 | 4.26
Nc1ncnc2occ(-c3ccc(NC(=O)Nc4cccc(C(F)(F)F)c4)cc3)c12 | 2.18
CC(C)=Cc1cccc2c1/C(=N/Nc1ccc(S(N)(=O)=O)cc1)C(=O)N2 | 1.25
Fc1cccc(COc2ccc(Nc3ncnc4cc(-c5ccc[nH]5)sc34)cc2Cl)c1 | 2.69

Compound | inhibition [%]
CCN1CCC(CC(=O)Nc2n[nH]c3nc(-c4cccs4)c(Br)cc23)CC1 | 1.17
NC(=O)c1ccc(-c2nc(-c3ccccn3)c(-c3ccc4c(c3)OCO4)[nH]2)cc1 | 3.47
CCn1c(-c2nonc2N)nc2c(C#CC(C)(C)O)nc(OC[C@@H](N)c3ccccc3)cc21 | 45.3
CCn1c(-c2nonc2N)nc2cncc(C(=O)N3CC[C@H](N)C3)c21 | 41.1
Cc1ccc(NC(=O)c2ccnc(N3CCCC3)c2)cc1-c1ccc(C(=O)NCC2CC2)cc1 | 2.77
COc1cc(C)c(NC(=O)CN(C)C)cc1Nc1nc(Nc2cccc(F)c2C(N)=O)c2cc[nH]c2n1 | 8.9
CCn1c(-c2nonc2N)nc2cnc(Oc3cccc(NC(=O)c4ccc(OCCN5CCOCC5)cc4)c3)cc21 | 55
Nc1nc(-c2ccc3c(c2)C(=Cc2cc(Br)c(O)c(Br)c2)C(=O)N3)cs1 | 2.01
COc1ccc(-c2ccncc2)cc1C(N)=O | 1.71
CC1=C(C(=O)Nc2ccc3[nH]ncc3c2)C(c2ccc(Cl)c(Cl)c2)CC(=O)N1 (stereo not drawn) | -2.08
Fc1cccc(COc2ccc(Nc3ncnc4sc(-c5cccs5)cc34)cc2Cl)c1 | 2.13
CN1CCC(C(=O)Nc2n[nH]c3nnc(-c4ccccc4)cc23)CC1 | 5.3
Cc1nn(C)c2cc(N(C)c3ccnc(Nc4cccc(S(N)(=O)=O)c4)n3)ccc12 | 10.3
COC(=O)Nc1nc2cc(Oc3ccc(NC(=O)Nc4cccc(C(=O)O)c4)cc3)ccc2[nH]1 | -0.24
CS(=O)(=O)CCNCc1nc(-c2ccc3ncnc(Nc4ccc(F)c(Cl)c4)c3c2)cs1 | 0.73
CS(=O)(=O)CCNCc1ccc(-c2ccc3ncnc(Nc4ccc(OCc5ccccc5)c(Cl)c4)c3c2)o1 | 0.93
COC(=O)Nc1nc2cc(Oc3cccc(NC(=O)Nc4cc(C(F)(F)F)ccc4F)c3)ccc2[nH]1 | 2.09
